Source: PubChem (National Center for Advancing Translational Sciences (NCATS))
Pf growth 48h = Primary qHTS for delayed death inhibitors of the malarial parasite plastid, 48 hour incubation; 310,000 tested, 5.9% active; P. falciparum luciferase growth in erythrocytes, 48 h; Potency, µM (titrated, usually from 28.7 µM), for inactives: at the top dose activity change, negative = inhibition, usual class: inhibitors; note: potency is the fitted concentration of half-maximal effect; % is set by controls: 0 for no effect and ±100 for the full control effect
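In quantitative HTS format, infected erythrocytes bearing luciferase-reporter parasites were treated for a single generation at 37 C. Luminescence after adding detection reagent served as the growth measure.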
Shiga inhibitor = A qHTS for Small Molecule Inhibitors of Shiga Toxin; Vero cells, Shiga toxin protein synthesis inhibition reporter; inhibition, % at 38.7 µM; 290,000 tested, 9.2% active; in the data active = inhibition mostly above about 28%, no sharp cut-off; inactive = mostly below about 43%; note: 0% is about no effect
Pf growth 96h = Primary qHTS for delayed death inhibitors of the malarial parasite plastid, 96 hour incubation. P. falciparum luciferase reporter growth, 96 h. Potency, µM (highest dose often 28.7 µM), for inactives: at the highest dose activity change, negative = inhibition, hits mostly inhibitors. 320,000 tested, 6.9% active; note: potency is the fitted concentration of half-maximal effect; % is set by controls: 0 for no effect and ±100 for the full control effect
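Erythrocytes infected with luciferase-expressing P. falciparum were dispensed at 2% hematocrit and 0.05% parasitemia (final), then incubated with compounds 96 hours at 37 C in 5% CO2. Luminescence after detection reagent addition reported growth.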
CHX counter = Cycloheximide Counterscreen for Small Molecule Inhibitors of Shiga Toxin; cell reporter, cycloheximide protein synthesis inhibition counterscreen; max response, %; 300,000 tested, 12% active; in the data active = max response mostly above about 13%, no sharp cut-off; inactive = mostly below about 14%; note: read at 38.3 µM for the half of the compounds with a filed dose; 0% is about no effect
NS1 function inh = qHTS Assay for Inhibitors of Influenza NS1 Protein Function; 270,000 tested, 0.4% active; Potency, µM (series often up to 46.1 µM), for the others: at the highest dose activity, positive = more growth; calls by dose curve; note: potency is the fitted concentration of half-maximal effect; actives are rising curves; nearly all actives have a fitted effect of over 50% in size
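Growth recovery, yeast-based: influenza A NS1 expressed in S. cerevisiae causes slow growth, and suppressors are detected by OD600. The parent strain without NS1 is used as positive control.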
Giardia FBPA inh = qHTS Assay for Inhibitors of Fructose-1,6-bisphosphate Aldolase from Giardia Lamblia | Potency, µM (series often up to 59.6 µM), without a hit: top-dose activity, negative = inhibition, hits mostly inhibitors | purified Giardia FBPA | 290,000 tested, 0.71% active | A8B2U2; note: potency is the fitted concentration of half-maximal effect; % is set by controls: 0 for no effect and ±100 for the full control effect; nearly all actives have a fitted effect of over 55% in size
Target sequence (A8B2U2 whole entry, looked up): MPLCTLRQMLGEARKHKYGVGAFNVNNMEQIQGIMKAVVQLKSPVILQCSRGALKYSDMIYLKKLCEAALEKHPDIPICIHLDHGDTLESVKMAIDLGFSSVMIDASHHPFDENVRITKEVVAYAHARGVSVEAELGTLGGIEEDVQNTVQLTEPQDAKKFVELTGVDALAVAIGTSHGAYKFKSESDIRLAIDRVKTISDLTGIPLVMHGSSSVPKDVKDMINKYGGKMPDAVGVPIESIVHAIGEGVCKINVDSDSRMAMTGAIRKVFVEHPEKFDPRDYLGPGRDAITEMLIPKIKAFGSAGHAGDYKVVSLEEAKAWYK
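Giardia FBPA (40 nM reagent) was preincubated 10 min at RT with compound (up to 57.5 uM final), then substrate plus GAPDH/TPI/NAD/arsenate coupling system with diaphorase/resazurin was added; resorufin fluorescence (525/598 nm) was read after 20 min.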
* = called active by the depositor; i = inactive; ? = inconclusive; nt = no result shown; ! = not confirmed by another sample; [ ] = dose if it differs, or a comment. In the library only some 21% were active in any assay of this set; here they are far more common. Unless noted, calls come from the whole dose curve; as a rule, active = well fitted curve in the direction sought with a large enough effect; inconclusive = small, poorly fitted or top-dose-only effect, or another doubt; inactive = no such curve, though single readings can be large; an effect the other way counts as inactive or inconclusive.

SMILES	Pf growth 48h	Shiga inhibitor	Pf growth 96h	CHX counter	NS1 function inh	Giardia FBPA inh
Cc1cc(C)n2cc(CSc3nnc(SCc4cn5c(C)cc(C)nc5n4)s3)nc2n1	1%	16	nt	-1	8%	-12%
COC(=O)c1ccccc1NC(=O)CC(=O)Nc1ccccc1C(=O)OC	25%	-6	2%	-1	0%	3%
CCOCCCn1c(=S)[nH]c2cc(C(=O)N3CCN(C4CCCCC4)CC3)ccc2c1=O	1%	-8	5.2µM*	-2	0%	-17%
CCCOC(=O)c1ccc(NC(=O)CCC(=O)OCC)cc1	7%	79*	?	29*	-89%	0%
O=C(Nc1ccnn1C1CCN(Cc2cc(Cl)ccc2O)CC1)C1CC1	?	-4	?	-1	9%	3%
COc1ccc(NS(=O)(=O)c2cccc(C(=O)N/N=C(\C)c3cccnc3)c2)cc1	0%	nt	?	nt	nt	nt
O=C(CSc1nc(O)cc(=O)n1-c1ccccc1)NC1CCCCC1	2.6µM*	27	nt	3	?	-2%
c1ccc(-c2csc(N3CCN(c4ccccn4)CC3)n2)cc1	73%	78*	nt	31*	-71%	-8%
CC(C)C[C@@H](CC(=O)N[C@@H](CCCN)CC(=O)N[C@@H]1CCNC[C@H]1C(=O)N[C@H](CC(=O)N[C@@H](CCC(=O)O)CC(=O)O)Cc1ccccc1)NC(=O)[C@@H]1CCCC[C@H]1N	nt	nt	nt	nt	nt	-28%
Cc1oc(C(=O)Nc2ccc(O)cc2)cc1COc1ccccc1	12%	38*	nt	16*	-4%	?
Cc1ccc(Sc2cnccc2C#N)cc1	?	7	?	-3	-6%	-6%
N=c1n(CCN2CCCCC2)c2ccccc2n1CC(O)c1cccc(Br)c1 (centres undefined)	0.59µM*	-8	0.74µM*	1	0%	-8%
COc1ccccc1CNC(=O)C1CCN(Cc2nc(-c3cccc(Cl)c3)oc2C)CC1	10µM*	22	i	3	-4%	16%
O=C(CNC(=O)c1ccccc1O)N/N=C/c1cc(Br)ccc1OC(=O)/C=C/c1ccco1	?	26	8.3µM*	6	nt	1%
Cc1cccc2c1[nH]c1nc(N/N=C\c3ccco3)nnc12	-9%	-11	-24%	15	13%	-1%
CCC/C=C(\CCC)C(NC(=O)c1cccs1)c1ccc(C(=O)OC)cc1 (centres undefined)	nt	nt	nt	nt	nt	0%
CC(C)[C@H]1C=C(C(=O)O)O[C@@H](OCCCCO)C1	-1%	-11	11%	1	-7%	?
CCOc1ccc2[nH]c(=O)c(CN(Cc3cccs3)Cc3nnnn3C(C)(C)C)cc2c1	12µM*	-6	19%	-2	-2%	2%
O=C(NCc1ccco1)c1csc2c1CCCCC2	28%	19	-9%	22*	-8%	-7%
CCN(CC(=O)Nc1c(F)cccc1F)C(=O)Cc1ccc(S(=O)(=O)N2CCOCC2)s1	?	nt	-1%	nt	nt	nt
N#CCCn1cc(C(CC(=O)c2ccccc2)C(=O)O)c2ccccc21 (centres undefined)	11%	50	34%	30*	?	-1%
NC(=O)C1CCN(C(=O)CSc2nc3c(c(-c4ccccc4)n2)CCCC3)CC1	1%	-11	?	-2	-12%	-2%
COc1ccccc1-c1ccc(C(=O)O)o1	29%	75	0%	22*!	-1%	8%
CCOC(=O)c1ccc(NC(=O)COc2cc3oc(=O)c(CC(C)O)c(C)c3cc2Cl)cc1 (centres undefined)	0%	-2	13%	-4	7%	1%
COC(=O)c1[nH]c2cc(C)ccc2c1NC(=O)CN1CCN(C(=O)c2ccco2)CC1	?	-18	3.3µM*	-3	-10%	-17%
SMILES	Pf growth 48h	Shiga inhibitor	Pf growth 96h	CHX counter	NS1 function inh	Giardia FBPA inh
CCCNC(=O)c1c(C)cc(=O)oc1C	33%	-7	6.6µM*	-3	13%	0%
C=C(C)CNCCN	nt	nt	nt	nt	-2%	nt
CC(C)(C)NC(=O)CN(Cc1ccc2c(c1)OCO2)C(=O)CCC(=O)Nc1nccs1	20%	38	?	15*	3%	-28%
Cc1ccc2[nH]c(=O)c(CN(CCO)Cc3nnnn3CCc3ccccc3)cc2c1	8%	-2	8.3µM*	-2	-8%	2%
O=C(COc1cccnc1[N+](=O)[O-])NCc1ccc(F)cc1	16%	-7	33%	-5	-4%	-3%
COc1ccccc1C(=O)Nc1nnc(S(=O)(=O)N2CCN(c3ccc(F)cc3)CC2)s1	-23%	9	115%	6	11%	nt
COc1ccc(CC(=O)NCC2CCCN(Cc3ccc(SC)cc3)C2)cc1 (centres undefined)	-25%	nt	-16%	-1	4%	3%
Cn1ccnc1CN1CCN(C(=O)c2cc(COc3ccc(F)c(F)c3)on2)CC1	4%	-13	53%	15	5%	nt
O=C(c1cc(-c2cccc(Cl)c2)on1)N1CCc2ccccc2C1	14%	-7	-15%	-1	1%	-1%
CCOC(=O)c1[nH]c(COC(=O)CCCOc2ccccc2)c(C(=O)OCC)c1C	13µM*	1	?	3	-4%	2%
CCOc1ccccc1/C=C\c1nc(O)c([N+](=O)[O-])c(=O)[nH]1	54%[0.00184 µM]	-13	-6%	-4	5%	0%
Cc1c(NC(=O)Nc2cccs2)cccc1[N+](=O)[O-]	0%	32	-26%	12*	nt	-14%
OC[C@H]1OC(O)(CN2CCOCC2)[C@H](O)[C@@H]1O (some centres undefined)	nt	-9	nt	-1	nt	5%
CCOC(=O)C1=C(COC(=O)CCOc2cc(C)ccc2C)NC(=O)NC1C (centres undefined)	?	nt	-22%	nt	nt	nt
